These results are taken from PubChem BioAssay AID463213 (Sanford-Burnham Center for Chemical Genomics, 2010).

By inhibition is commonly meant the drop in the measured response relative to a control, in per cent.

Molecules are shown by their SMILES. Out of some 7,400 compounds screened, about 4,100 (55%) were called active. So high a share suggests a set chosen from earlier hits. A selection follows. A number with no mark means an inactive call.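 Rule for the calls: active = inhibition of yeast growth at or above a set limit in either of two repeat tests at 20 µM; inactive = the rest.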

This test is described as follows: tim10-1 ts yeast growth inhibition, retested – single concentration, luminescence, S. cerevisiae, confirmation (AID 463213).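 Note: tim10-1 mutant grown at permissive 25 °C to find synthetic lethal compounds; 0% = DMSO yeast wells and 100% = medium wells without yeast.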 The conditions noted are these: S. cerevisiae tim10-1 ts strain growth, BacTiter-Glo, 24 h; at 20 µM; stronger effect = higher value.
For the compound `Cc1ccc(C(=O)NC(=S)Nc2ccccc2C)cc1`, the inhibition was 29.8% (active).

With `CCOC(=O)c1ccc(N2C(=O)CC(N3CCC(C(=O)OCC)CC3)C2=O)cc1` (stereo not drawn), the inhibition was 47.8% (active).

As to `Cc1ccc(S(=O)(=O)NC(C(=O)N2CCOCCOCCOCCOCC2)c2ccccc2)cc1` (stereo not drawn), the inhibition is 0.85%.

Consider `CCN1CCN(C(c2cccnc2)c2cc(Cl)c3cccnc3c2O)CC1` (stereo not drawn), for which the inhibition was 34% (active).

`CC(=O)Nc1ccc(/C=C/C(=O)c2ccccc2)cc1`: the inhibition was 36.3% (active).

Turning to `N#C/C(=C\c1cccnc1)C(=O)Nc1ccc(SC(F)F)cc1`, the inhibition was 17.2%.

Take `O=C(/C=C/c1ccccc1)c1ccccc1O`: the inhibition was 56.2% (active).

As for `COc1ccc(Nc2nc(N)nc(CSC(=S)N3CCC(C)CC3)n2)cc1`, the inhibition is 29.9%.

As to `COc1ccc2nc(NC(=O)[C@@H]3CCCN3C(=O)c3cccs3)sc2c1`, the inhibition is 19.9%.

For the compound `CC(C)(C)NC(=O)NC(=O)COC(=O)CCC1CCCCC1`, the inhibition was 37.9% (active).

Turning to `CN1CCN(c2ccccc2NC(=O)COc2ccc(C3CCCCC3)cc2)CC1`, the inhibition is 12.4%.

On to `COc1ccc(/C=C(\C#N)C(=O)ONC2=NCCCCC2)cc1`, for which the inhibition is 66.8% (active).

Consider `CN1c2ccccc2-c2nc3ccccc3n2C1c1ccco1` (stereo not drawn), for which the inhibition is 19.8%.

As for `O=C(NCc1ccco1)c1cccn2c(=O)c3c4c(sc3nc12)CCCC4`, the inhibition is 42.4% (active).

For `Cc1cccc(NC(=S)NCc2ccc3[nH]c4c(c3c2)CCCC4)c1`, the inhibition was 35.3% (active).

As to `CCOC(=O)C1=C(C)N=c2s/c(=C\C(=O)OC)c(=O)n2C1c1ccc(OC)cc1` (stereo not drawn), the inhibition was 24.7%.

`Cc1nc2ccccc2cc1OCc1ccc(F)cc1`: the inhibition is 9.05%.

On to `O=C(/C=C/c1cccs1)c1cc(Cl)ccc1OC(=O)N1CCOCC1`, for which the inhibition is 48.5% (active).

Turning to `CC(=O)/C(=N\Nc1ccc(Cl)cc1Cl)Sc1cccc2cccnc12`, the inhibition was 43% (active).

For `CCc1cccc(CC)c1NC(=S)NCc1ccc2[nH]c(C)cc2c1`, the inhibition was 35.8% (active).

For `Cc1ccc2c(c1)C1CN(C)CCC1N2S(=O)(=O)c1ccc(Oc2ccc([N+](=O)[O-])cc2)cc1` (stereo not drawn), the inhibition is 22.1%.

Consider `CCOC(=O)C1Sc2[nH]c(=O)sc2C(c2ccc(Cl)cc2)C1C(=O)OCC` (stereo not drawn), for which the inhibition was 33.5% (active).

`N/C(=N\OC(=O)c1cc(-c2ccccc2)nc2ccccc12)c1ccncc1`: the inhibition is 70.7% (active).

For `CSc1nnc2ccc(-c3ccc(C)cc3)nn12`, the inhibition was 24.9%.

In the case of `Cn1c(CCCOc2ccc(Cl)cc2Cl)n[nH]c1=S`, the inhibition was 17.5%.

As to `COc1ccccc1N1CCN(C(=O)c2cc(=O)c3cc(C)cc(C)c3o2)CC1`, the inhibition is 24.9%.

As for `Clc1ccc(Nc2nc(-c3cccs3)cs2)nc1`, the inhibition was 15%.

Consider `CCOC(=O)CSc1nc2c(c(=O)n(Cc3ccccc3Cl)c(=O)n2C)n1C`, for which the inhibition was 31.1%.

As for `Fc1ccc(/C=N/Nc2nc(-c3cccnc3)nc3ccccc23)cc1`, the inhibition was 33.9% (active).

As to `O=C(O/N=C(/c1ccccc1)c1ccncc1)c1ccccc1[N+](=O)[O-]`, the inhibition is 35.3% (active).

Regarding `CCC(C)(C)n1nnnc1CN1CCN(c2nc3ccc(C)cc3cc2C#N)CC1`, the inhibition was 35.2% (active).

Take `O=C1OC(/C=C/c2ccccc2)=NC/1=C/c1ccco1`: the inhibition is 3%.

Regarding `Cc1ccc(NC(=O)CN2CCC3(O)CCCCC3C2c2ccc3c(c2)OCO3)c(C)c1` (stereo not drawn), the inhibition is 37.5% (active).

In the case of `COc1cccc(-c2cc3nc4c(c(N5CCC6(CC5)OCCO6)n3n2)CCCC4)c1`, the inhibition is -1.05%.

For `O=C1NC(Nc2nc3ccccc3s2)(C(F)(F)F)C(=O)N1C1CCCCC1` (stereo not drawn), the inhibition is 35.5% (active).

Take `O=C(/C=C/Sc1ncn[nH]1)c1ccc(Cl)cc1`: the inhibition was 69.7% (active).

For the compound `Nc1ccccc1SC(C[N+](=O)[O-])c1ccccc1` (stereo not drawn), the inhibition is 47.1% (active).

As to `COc1ccc(C(=O)NC(=S)NNC(=O)c2c(-c3ccccc3)noc2C)cc1`, the inhibition was 18.1%.

Turning to `CCOc1ccccc1N1CCN(C(=O)c2ccc3[nH]c(C)c(C)c3c2)CC1`, the inhibition was 16.4%.

In the case of `O=[N+]([O-])c1c(NCCO)cc(Sc2nc3ccccc3s2)c2nonc12`, the inhibition was 19% (active).

Consider `CC(C)c1cc(C(N)=O)c(NC(=O)c2cccc(COc3ccc(Br)cc3)c2)s1`, for which the inhibition was 26.9%.

As to `CCn1nc(C)c(NC(=O)/C=C/c2ccc(OC)c(COc3ccc(Br)cc3)c2)c1C`, the inhibition is 19.9%.

For the compound `N#CC1(C#N)C(C(=O)C23CC4CC(CC(C4)C2)C3)C12CCOCC2` (stereo not drawn), the inhibition was 41.9% (active).

`Oc1c(C(c2ccccn2)N2CCOCC2)ccc2cccnc12` (stereo not drawn): the inhibition was 16.2%.

With `CCCN(CC1COc2ccccc2O1)C(=S)Nc1ccc(C)cc1` (stereo not drawn), the inhibition was 36.7% (active).

Turning to `COc1ccc(N2C(=O)CC(Sc3n[nH]c(-c4ccc(C)cc4)n3)C2=O)cc1` (stereo not drawn), the inhibition was 24.7%.

Take `COc1ccc(C(C[N+](=O)[O-])n2nc(C)cc2C)cc1` (stereo not drawn): the inhibition is 38.1% (active).

Take `CCCCCCCCn1c2c(c(=N)c3c1CCC3)CCCC2`: the inhibition is 30.4% (active).

As for `COc1ccc(C(=O)COC(=O)c2ccc([N+](=O)[O-])s2)cc1OC`, the inhibition is 50.6% (active).

In the case of `O=c1oc(-c2ccco2)nc2sc3c(c12)CCCCC3`, the inhibition is 3.45%.

Turning to `CCOc1ccc2nc(N3CCCN(C(=O)Nc4ccccc4C)CC3)c(C#N)cc2c1`, the inhibition is 26.7%.

As to `Cc1ccc(Oc2nc(-c3ccccn3)nc3ccccc23)cc1`, the inhibition is 35.5% (active).

For `O=C(NC(Nc1nc2ccc([N+](=O)[O-])cc2s1)(C(F)(F)F)C(F)(F)F)c1ccccc1`, the inhibition was 86.6% (active).

`O=C(Cc1ccc(Cl)c(Cl)c1)Nc1ccc(SC(F)F)cc1`: the inhibition was 35.9% (active).

For `CCn1c(/C=C/c2ccc([N+](=O)[O-])o2)nc2ccccc2c1=O`, the inhibition is 45.9% (active).

In the case of `S=c1[nH]nc(-c2cccnc2)n1/N=C/C(Cl)=C\c1ccccc1`, the inhibition is 33.9% (active).

On to `O=C(c1cccs1)N(C(=O)c1cccs1)c1ccccn1`, for which the inhibition is 20.9%.

As to `O=C1c2ccccc2S(=O)(=O)N1CC(O)Cn1c2ccccc2c2ccccc21` (stereo not drawn), the inhibition was 51.1% (active).

With `Cc1ccc(Nc2nc(-c3ccc(O)cc3O)cs2)nc1`, the inhibition is 27.6% (active).

With `c1ccc(-c2cn3c(n2)CCc2ccc4cccnc4c2-3)cc1`, the inhibition is 30.3% (active).

For `C#CCN1C(=O)C(O)(CC(=O)c2cc(OC)ccc2OC)c2ccccc21` (stereo not drawn), the inhibition is 30.6%.

In the case of `Cc1nn(Cc2ccc(Cl)c(Cl)c2)c(C)c1NC(=O)c1cc(C2CC2)on1`, the inhibition was 51.2% (active).

In the case of `COc1ccccc1C(=O)NC(=S)Nc1ccccc1N1CCCCC1`, the inhibition is 19.4%.

Take `Cc1ccc(-c2ccc(/C=C(\C#N)C(N)=S)o2)c([N+](=O)[O-])c1`: the inhibition was 48.3% (active).

`COc1ccccc1C1C(C#N)=C(N)Oc2c1c(-c1ccccc1)nn2-c1ccccc1` (stereo not drawn): the inhibition is 21.8%.

Consider `O=C(CCc1ccc(S(=O)(=O)N2CCOCC2)cc1)Nc1ccc2ccccc2c1`, for which the inhibition was 28.1%.

Take `O=C(c1cccc(C(=O)N2CCN(c3ccc(F)cc3)CC2)c1)N1CCN(c2ccc(F)cc2)CC1`: the inhibition was 27%.

In the case of `CC1CCc2sc3nc(N4CCN(CCO)CC4)n4ncnc4c3c2C1` (stereo not drawn), the inhibition is 27.2%.

Consider `COc1ccc(C)cc1Nc1nc(C)nc2c1oc1ccccc12`, for which the inhibition was 25.5%.

Take `COc1ccc(N2CCN(C(=O)CCSCc3ccccc3F)CC2)cc1`: the inhibition is 16.8%.

Consider `O=C1c2ccccc2C(=O)c2c1cccc2N1CCN(Cc2ccccc2)CC1`, for which the inhibition is 32% (active).

As to `Cc1ccc(SC(CC(=O)c2ccc(C(C)(C)C)cc2)C(=O)O)cc1` (stereo not drawn), the inhibition was 38.5% (active).

In the case of `CN(C)N1C(N)=C(C#N)C(c2ccc(Br)cc2)C2=C1CCCC2=O` (stereo not drawn), the inhibition was 8.4%.

For `COc1cc(N=Cc2c(O)[nH]c3ccccc23)cc(OC)c1OC`, the inhibition was 20.7%.

`N/C(Cc1ccc([N+](=O)[O-])cc1)=N\OC(=O)COc1ccc2ccccc2c1`: the inhibition is 74.3% (active).

Regarding `O=C(CCCN1C(=O)/C(=C/c2ccccc2)SC1=S)Nc1ccc(O)cc1`, the inhibition was 28.7% (active).

As to `COc1ccc(C(=O)Nc2ccc(-n3nncc3C(C)(C)C)cc2)cc1`, the inhibition is 38.6% (active).

For the compound `Cc1ccoc1C(=O)Nc1cccc(Oc2ccccc2)c1`, the inhibition is 43.2% (active).

Regarding `O=C(NCCN1C(=O)S/C(=C\c2cccnc2)C1=O)c1cccc(OC(F)F)c1`, the inhibition was 27.6%.

On to `O=C(Nc1cccc(F)c1)NC1CCCCCCC1`, for which the inhibition is 20.1%.

For the compound `COc1cc(C(=O)Nc2nccs2)cc(OC)c1OC`, the inhibition was 29%.

Take `CC(c1ccco1)N(C(=O)Nc1ccccc1)C1CCCCC1` (stereo not drawn): the inhibition is 19.4%.

Turning to `O=C(Oc1ccc(-c2nc(-c3ccccn3)no2)cc1)c1ccccc1`, the inhibition is 30.3%.

On to `c1ccc(-c2nc(NCc3ccco3)c3ccccc3n2)cc1`, for which the inhibition was 42% (active).

In the case of `COCCNC(=O)/C(C#N)=C/c1cccc(OCc2ccccc2)c1`, the inhibition was 70.2% (active).

For `Cc1cccc(OCCNC(=S)NC(=O)c2cccnc2)c1`, the inhibition is 27.1%.

For `COc1ccc2nc(N3CCN(C(=O)c4ccc([N+](=O)[O-])o4)CC3)sc2c1`, the inhibition is -0.8%.

For `Cc1ccc(C(=O)CCC(=O)N(C)CC(=O)Nc2c(Cl)cccc2Cl)cc1`, the inhibition was -3%.

`Clc1ccc(C2CC(c3cccs3)n3ncnc3N2)cc1Cl` (stereo not drawn): the inhibition was 18%.

For the compound `COc1ccc2c(c1)C(NS(=O)(=O)OCC(Cl)(Cl)Cl)CCC2` (stereo not drawn), the inhibition is 27.9% (active).

Turning to `CCOC(=O)c1ccc(NC(=O)c2nc[nH]c2C(=O)NCc2ccccc2)cc1`, the inhibition is 41.4% (active).

As for `O=C(NNc1c2ccccc2nc2ccccc12)c1cc2ccccc2cc1O`, the inhibition is 40.6% (active).

With `Cc1ccc(-c2cn3cc(C)ccc3n2)cc1`, the inhibition is 43.9% (active).

Consider `O=C(NCCc1ccc(F)cc1)c1ccc(S(=O)(=O)N2CCCCC2)cc1`, for which the inhibition is 43.5% (active).

Take `COc1ccc(/C(N)=N/OC(=O)CCCc2ccccc2)cc1`: the inhibition was 48.1% (active).

Regarding `Cc1nn2c(c1-c1ccccc1)N=C(c1ccco1)CC2c1ccccc1` (stereo not drawn), the inhibition was 28.9%.

As to `Cc1cccc(C2c3[nH]c4ccccc4c3CCN2C(=O)c2cc(-c3cccn3C)n[nH]2)n1` (stereo not drawn), the inhibition was 14.3%.

Turning to `CC1=C/C(=N\OS(=O)(=O)c2ccccc2)C=CC1=O`, the inhibition was 60.8% (active).
